The campaign covered roughly 5,500 compounds. About 2,000 (36%) were called active. Roughly 18% stayed inconclusive and do not appear here. Rule as the data show it: active = normalized growth mostly below about 0.91 (no sharp cut-off); inconclusive = no clear call, values can overlap the other calls; inactive = mostly above about 0.92. The list shows a part of the results.
Assay: chemical genetic growth profiling, strain panel (AID 1159580);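 also: tested at 20 µM; growth read once vehicle control cultures reached saturation at 30 °C; 1 = growth at the plate median or of vehicle wells; lower values mean less growth of the strain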
Details: growth OD

Measured: normalized growth

O=C(Cn1ccnc1[N+](=O)[O-])NCCO
inactive: S. cerevisiae deletion strains, locus YJR075W, strain HOC1, hits give low values 1 | S. cerevisiae deletion strains, locus YKL009W, strain mrt4, hits give low values 1.03 | S. cerevisiae deletion strains, locus YKL068W, hits give low values 1.02 | S. cerevisiae deletion strains, locus YKL085W, strain MDH1 (second series), hits give low values 1.03 | S. cerevisiae deletion strains, locus YKL085W, strain MDH1, hits give low values 1.03 | S. cerevisiae deletion strains, locus YKL160W, strain elf1, hits give low values 1.02 | S. cerevisiae deletion strains, locus YKL190W, strain CNB1, hits give low values 1.01 | S. cerevisiae deletion strains, locus YKR001C, strain vps1, hits give low values 1.01 | S. cerevisiae deletion strains, locus YKR026C, strain gcn3, hits give low values 1.01 | S. cerevisiae deletion strains, locus YKR091W, strain srl3, hits give low values 1.01 | S. cerevisiae deletion strains, locus YLL001W, strain dnm1, hits give low values 1.01 | S. cerevisiae deletion strains, locus YLL026W, hits give low values 1.01 | S. cerevisiae deletion strains, locus YLL041C, strain sdh2, hits give low values 1.01 | S. cerevisiae deletion strains, locus YLR027C, strain aat2, hits give low values 1.01 | S. cerevisiae deletion strains, locus YLR039C, strain RIC1, hits give low values 1.08 | S. cerevisiae deletion strains, locus YLR058C, strain SHM2, hits give low values 1.01 | S. cerevisiae deletion strains, locus YLR102C, strain apc9, hits give low values 1.01 | S. cerevisiae deletion strains, locus YLR113W, strain HOG1, hits give low values 0.988 | S. cerevisiae deletion strains, locus YLR221C, strain rsa3, hits give low values 1.02 | S. cerevisiae deletion strains, locus YLR258W, strain gsy2, hits give low values 1.02 | S. cerevisiae deletion strains, locus YLR262C, strain YPT6 (second series), hits give low values 1.02 | S. cerevisiae deletion strains, locus YLR262C, strain YPT6, hits give low values 1.07 | S. cerevisiae deletion strains, locus YLR268W, strain sec22, hits give low values 0.981 | S. cerevisiae deletion strains, locus YLR320W, strain mms22, hits give low values 1.03 | S. cerevisiae deletion strains, locus YLR330W, strain CHS5, hits give low values 1 | S. cerevisiae deletion strains, locus YLR342W, strain FKS1 (second series), hits give low values 1.08 | S. cerevisiae deletion strains, locus YLR342W, strain FKS1, hits give low values 1.02 | S. cerevisiae deletion strains, locus YLR357W, strain rsc2, hits give low values 1.01 | S. cerevisiae deletion strains, locus YLR370C, strain arc18, hits give low values 1.02 | S. cerevisiae deletion strains, locus YLR371W, strain rom2, hits give low values 1.01 | S. cerevisiae deletion strains, locus YLR384C, strain iki3, hits give low values 1.03 | S. cerevisiae deletion strains, locus YLR418C, strain cdc73, hits give low values 0.95 | S. cerevisiae deletion strains, locus YML016C, strain PPZ1, hits give low values 1 | S. cerevisiae deletion strains, locus YML032C, strain rad52, hits give low values 1.02 | S. cerevisiae deletion strains, locus YML120C, strain ndi1, hits give low values 1 | S. cerevisiae deletion strains, locus YML124C, strain tub3, hits give low values 1 | S. cerevisiae deletion strains, locus YMR058W, strain fet3, hits give low values 1.01 | S. cerevisiae deletion strains, locus YMR078C, strain ctf18, hits give low values 1.01 | S. cerevisiae deletion strains, locus YMR125W, strain sto1, hits give low values 1.02 | S. cerevisiae deletion strains, locus YMR129W, hits give low values 1.02 | S. cerevisiae deletion strains, locus YMR205C, strain PFK2, hits give low values 1.03 | S. cerevisiae deletion strains, locus YMR223W, strain ubp8, hits give low values 1.02 | S. cerevisiae deletion strains, locus YMR231W, strain pep5, hits give low values 1.02 | S. cerevisiae deletion strains, locus YMR263W, strain SAP30, hits give low values 0.993 | S. cerevisiae deletion strains, locus YMR307W, strain GAS1, hits give low values 1.04 | S. cerevisiae deletion strains, locus YNL067W, strain RPL9B, hits give low values 0.988 | S. cerevisiae deletion strains, locus YNL071W, strain lat1, hits give low values 1 | S. cerevisiae deletion strains, locus YNL128W, strain TEP1, hits give low values 0.991 | S. cerevisiae deletion strains, locus YNL153C, strain GIM3, hits give low values 0.97 | S. cerevisiae deletion strains, locus YNL183C, strain NPR1, hits give low values 0.955 | S. cerevisiae deletion strains, locus YNL209W, strain ssb2, hits give low values 1.02 | S. cerevisiae deletion strains, locus YNL233W, strain BNI4, hits give low values 1 | S. cerevisiae deletion strains, locus YNL248C, strain rpa49, hits give low values 1.01 | S. cerevisiae deletion strains, locus YNL250W, strain rad50, hits give low values 0.99 | S. cerevisiae deletion strains, locus YNL271C, strain bni1, hits give low values 0.999 | S. cerevisiae deletion strains, locus YNL298W, strain CLA4, hits give low values 1.01 | S. cerevisiae deletion strains, locus YNL307C, strain MCK1, hits give low values 1.03 | S. cerevisiae deletion strains, locus YNL322C, strain KRE1 (second series), hits give low values 1.02 | S. cerevisiae deletion strains, locus YNL322C, strain KRE1, hits give low values 1.01 | S. cerevisiae deletion strains, locus YNR049C, strain mso1, hits give low values 1.01 | S. cerevisiae deletion strains, locus YNR052C, strain pop2, hits give low values 1.01 | S. cerevisiae deletion strains, locus YOL006C, strain TOP1, hits give low values 1.06 | S. cerevisiae deletion strains, locus YOL012C, strain htz1 0.906 | S. cerevisiae deletion strains, locus YOL147C, strain pex11, hits give low values 1.01 | S. cerevisiae deletion strains, locus YOR001W, strain rrp6, hits give low values 1.02 | S. cerevisiae deletion strains, locus YOR061W, strain CKA2, hits give low values 1 | S. cerevisiae deletion strains, locus YOR069W, strain VPS5, hits give low values 1.01 | S. cerevisiae deletion strains, locus YOR070C, strain gyp1, hits give low values 1.03 | S. cerevisiae deletion strains, locus YOR080W, strain dia2, hits give low values 1.01 | S. cerevisiae deletion strains, locus YOR083W, strain WHI5, hits give low values 1.02 | S. cerevisiae deletion strains, locus YOR106W, strain vam3, hits give low values 1.02 | S. cerevisiae deletion strains, locus YOR136W, strain idh2, hits give low values 1.01 | S. cerevisiae deletion strains, locus YOR144C, strain elg1, hits give low values 1.01 | S. cerevisiae deletion strains, locus YOR184W, strain ser1, hits give low values 1.05 | S. cerevisiae deletion strains, locus YOR231W, strain MKK1, hits give low values 0.986 | S. cerevisiae deletion strains, locus YOR265W, strain rbl2, hits give low values 1.03 | S. cerevisiae deletion strains, locus YOR270C, strain vph1, hits give low values 1.03 | S. cerevisiae deletion strains, locus YOR290C, strain snf2, hits give low values 1.01 | S. cerevisiae deletion strains, locus YOR316C, strain cot1, hits give low values 1 | S. cerevisiae deletion strains, locus YPL051W, strain arl3, hits give low values 1.02 | S. cerevisiae deletion strains, locus YPL055C, strain LGE1, hits give low values 0.955 | S. cerevisiae deletion strains, locus YPL078C, strain atp4, hits give low values 1.01 | S. cerevisiae deletion strains, locus YPL106C, strain sse1, hits give low values 1.02 | S. cerevisiae deletion strains, locus YPL240C, strain hsp82, hits give low values 1.01 | S. cerevisiae deletion strains, locus YPL241C, strain CIN2, hits give low values 1.01 | S. cerevisiae deletion strains, locus YPL256C, strain CLN2, hits give low values 0.977 | S. cerevisiae deletion strains, locus YPR119W, strain clb2, hits give low values 1.01 | S. cerevisiae deletion strains, locus YPR141C, strain kar3, hits give low values 1.01 | S. cerevisiae deletion strains, locus YPR163C, strain tif3, hits give low values 1.01 | S. cerevisiae deletion strains, locus YPR167C, strain met16, hits give low values 1.02 | S. cerevisiae deletion strains, strain wtn01, hits give low values 1 | S. cerevisiae strains, strain wild type, hits give low values 1.01
